High-throughput results: PubChem, National Center for Advancing Translational Sciences (NCATS)
3T3 cytotox: cytotoxic compounds in NIH 3T3 cells; actives 4.3% (n = 94,000); Potency, µM (doses to about 96.7 µM), for the others: at the highest dose activity change, negative = cytotoxicity, hits mostly inhibitors; AID 1345082; NIH 3T3 viability, CellTiter-Glo ATP luminescence, 48-72 h; also: potency is read from the fitted curve at half-maximal effect; nearly all actives have a fitted effect of over 55% in size
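NIH 3T3 cells at 400 cells/well received 23 nL of compound by pintool and were incubated 48 or 72 h at 37 °C. Viability was read as ATP-coupled CellTiter-Glo luminescence.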
IP6K1 inh: IP6K1 kinase inhibition. IP6K1 kinase, ADP-Glo luminescence, 2 h; active compounds read low. actives 0.81% (n = 140,000). activity change, % (series mostly up to about 58 µM). Q92551; in the data active = activity change below about -25%
Target sequence (Q92551 whole entry, looked up): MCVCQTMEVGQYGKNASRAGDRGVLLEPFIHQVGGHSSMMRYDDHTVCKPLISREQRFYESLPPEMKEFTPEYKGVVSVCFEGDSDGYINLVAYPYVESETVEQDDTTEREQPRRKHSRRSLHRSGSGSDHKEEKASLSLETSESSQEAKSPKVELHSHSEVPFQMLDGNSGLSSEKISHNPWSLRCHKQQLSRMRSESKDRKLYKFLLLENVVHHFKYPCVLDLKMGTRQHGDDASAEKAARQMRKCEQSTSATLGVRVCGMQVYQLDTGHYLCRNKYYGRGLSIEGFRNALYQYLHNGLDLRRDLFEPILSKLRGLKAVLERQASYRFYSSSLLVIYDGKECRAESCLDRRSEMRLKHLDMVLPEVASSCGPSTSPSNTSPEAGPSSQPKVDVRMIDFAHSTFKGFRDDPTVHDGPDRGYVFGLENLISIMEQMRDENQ
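ADP-Glo luminescence measures ADP made by human IP6K1 during a 2 h RT reaction with ATP/IP6 (mix at 1.3 mM/130 uM); top library doses 57.5 and 19.1 uM final.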
HEK293 tox: HEK 293 cell cytotoxicity; actives 6.6% (n = 94,000); Potency, µM (doses to about 115 µM), for inactives: at the highest dose activity change, negative = cytotoxicity, usual class: inhibitors; HEK 293 viability, ATP luminescence (CellTiter-Glo), 48-72 h; AID 1345083; also: potency is read from the fitted curve at half-maximal effect; nearly all actives have a fitted effect of over 60% in size
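HEK 293 cells seeded at 250 cells/well were exposed to compound for 48 or 72 hr at 37 degree Celsius. Viability taken as ATP content by CellTiter-Glo luminescence.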
SNCA viab count: cell viability loss counter-screen; HEK-293-SNCA-luc viability, GF-AFC fluorescence, 24 h; Potency, µM (top dose mostly 57.1 µM), for the others: at the highest dose activity change, negative = cytotoxicity, usual class: cytotoxic; actives 0.12% (n = 150,000);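 also: potency is read from the fitted curve at half-maximal effect; 0% = DMSO-treated cells and -100% = medium-only wells without cells; nearly all actives have a fitted effect of over 30% in size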
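HEK-293-SNCA-luc cells (1500/well) plated 24 h, then exposed 24 h to a dilution series; GF-AFC added 30 min at 37C, fluorescence 405/540 nm; normalised to medium-only and DMSO wells, Hill fit.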
SNCA expr inhib: inhibitors of alpha-synuclein (SNCA) gene expression; HEK-293 SNCA-luciferase knock-in, luminescence, 24 h; Potency, µM (titrated, usually from 57.2 µM), inactives show top-dose activity change, negative = inhibition, most hits filed as inhibitors; actives 0.17% (n = 140,000);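 also: potency is read from the fitted curve at half-maximal effect; plate controls were DMSO cells for no effect and cell-free wells for full effect; nearly all actives have a fitted effect of over 45% in size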
Luciferase inh: inhibitors of firefly (Photinus pyralis) luciferase | AID 1347043 | Potency, µM (top dose mostly 115 µM), hits mostly inhibitors | actives 2.5% (n = 76,000) | purified P. pyralis luciferase, luminescence, biochemical; also: potency is read from the fitted curve at half-maximal effect; nearly all actives have a fitted effect of over 65% in size
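Luminescence read by CCD imaging after purified firefly luciferase (10nM final) was added to substrate buffer holding 10uM D-luciferin and 10uM ATP, pH 7.5, pre-dosed with compound.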
Starred values were filed as active, the others as inactive; i = inactive; ? = inconclusive; · = no result shown; [ ] = dose if it differs, or a comment. This is a sample that favours compounds with a hit; in the whole collection about 7.3% have one here. Unless noted, calls follow the shape of the dose curve; as a rule, active = well fitted curve in the direction sought with a large enough effect; inconclusive = small, poorly fitted or top-dose-only effect, or another doubt; inactive = no such curve, though single readings can be large; an effect the other way counts as inactive or inconclusive. Unless noted, % is scaled to controls: 0 for no effect and ±100 for the full control effect.

SMILES	3T3 cytotox	IP6K1 inh	HEK293 tox	SNCA viab count	SNCA expr inhib	Luciferase inh
COc1ccc(C(=O)N2CCCN(c3cc(-c4ccc(Cl)cc4)[nH]n3)CC2)c(C)c1	?	-16	50µM*	-23%	-27%	i
CC(C(=O)Nc1cc(C#N)ccc1CCCC(=O)O)c1ccc(F)c2ccccc12 (configuration not stated)	·	29	·	11%	·	·
COc1ccccc1N1CCN(C(=O)Nc2n[nH]c(Cc3ccccc3)n2)CC1	?	-5	25µM*	-11%	-23%	i
Cn1cc(CNc2ccc(-c3nc(CCCc4ccccc4)no3)cn2)cn1	?	10	?	2%	115%	40µM*
O=C(c1cnccn1)N1CCC(Oc2ccccc2-c2nc(-c3ccccc3)no2)C1 (configuration not stated)	?	-7	?	?	7%	?
COCCOC1CCOC2(CCN(C(=O)CCc3ccc(OC)cc3)CC2)C1 (configuration not stated)	-23%	-8	-4%	-8%[12.5 µM]	-26%	i
O=C1Nc2ccccc2C(=O)N2CC[C@H](NS(=O)(=O)c3cccs3)[C@@H]12	-22%[174 µM]	16	-11%[172 µM]	2%[87.6 µM]	0%[87.6 µM]	i
Nc1ncnc2c1ncn2[C@@H]1O[C@H](CO)[C@@H](O)[C@H]1O	·	8	·	-4%	-27%	·
CS(=O)(=O)NC[C@H]1Cn2c(-c3ccc(F)cc3)cnc2CO1	-4%[138 µM]	0	1%[172 µM]	2%[87.6 µM]	10%[87.6 µM]	?
O=C(COc1ccc(F)cc1)N1CCC(n2cc(-c3nc(-c4ccccc4)no3)nn2)CC1	-19%	4	-28%	2%	116%	i
O=C(C1CCCC1)N1CC2(CCN(CC3CC3)C2)Cc2ccccc21 (configuration not stated)	45µM*	6	25µM*	?	-5%	·
CC(Cn1cncn1)NCc1cc(=O)c2cc(F)ccc2[nH]1 (configuration not stated)	0%	-9	0%	0%	-23%	i
COc1ccc(C(=O)NC2CCN(c3ccnc4ccnn34)C2)cc1 (configuration not stated)	?	17	50µM*	-22%[87.6 µM]	?	·
COc1ccc(Nc2ccnc(N3CCC(NC(=O)Nc4ccc(Cl)cc4)CC3)n2)cc1	32µM*	12	20µM*	5%[12.5 µM]	?	·
Cc1ccc(-c2cccc(CN3CCCC3C(=O)NCc3ccc(F)cc3)c2)cc1Cl (configuration not stated)	?	19	?	·	·	·
O=C(NCc1cccnc1)c1ccc2c(c1)n(Cc1ccccc1)c(=O)c1ccnn12	-6%	35	-13%	-18%	21%	i
CC1(C(=O)NCc2cnccn2)CCCc2cnc(NCc3ccccc3)nc21 (configuration not stated)	89µM*	-2	-4%[172 µM]	8%[87.6 µM]	-26%[87.6 µM]	i
COC(=O)c1cccc(COCC2=CC(C)(C)COc3ccc(OC)cc32)c1	?	1	28µM*	·	·	·
Cn1cccc1CN1CCn2c(nnc2-c2ccccc2)C1	?	7	-30%[172 µM]	-4%[87.6 µM]	-2%[87.6 µM]	i
O=C(NCCc1ccccc1)N1CC[C@@H]2COC(=O)N(Cc3ccccc3)[C@@H]2C1	?	-5	?	-7%	10%	·
CCn1nccc1C(=O)N1CCCC(c2noc(COc3ccccc3)n2)C1 (configuration not stated)	-29%	20	?	1%[12.5 µM]	9%	i
COc1ccc(-c2nc(C)c(CCNS(=O)(=O)c3ccc(F)cc3)s2)cc1OC	·	-6	·	-28%	41%	·
COc1ccccc1CC(=O)Nc1cnc(-c2cccc(Cl)c2)nc1	?	-9	?	4%	148%	13µM*
Cc1nc2ccccc2n1CC(=O)N[C@@H]1COCC[C@@H]1OCC1CC1	-23%	-1	-3%	-10%	-16%	i
CCN1c2cc(C(=O)Nc3ccc(C)c(F)c3)ccc2C(=O)N2CCCCC21 (configuration not stated)	28µM*	-1	?	-2%[12.5 µM]	-16%	i
SMILES	3T3 cytotox	IP6K1 inh	HEK293 tox	SNCA viab count	SNCA expr inhib	Luciferase inh
OCC1CCN(Cc2cc3cc4c(cc3nc2-c2ccc(Cl)cc2)OCO4)CC1	?	-17	?	-10%	-3%	32µM*
CC1=C[C@@H](CNC(=O)NC(C)C)[C@H](C(C)C)C[C@H]1Cc1nnc(-c2ccccc2F)o1	32µM*	4	79µM*	?	?	i
O=S(=O)(N[C@H]1[C@H](O)[C@H](O)C[C@@H]1c1ccc(C(F)(F)F)cc1)c1ccc(F)cc1	?	13	71µM*	-16%[87.6 µM]	-15%[87.6 µM]	i
CC(=O)N1CC2(CCN(CC3CC3)C2)Cc2ccccc21 (configuration not stated)	-9%[138 µM]	-14	-7%[172 µM]	-7%[87.6 µM]	-9%[87.6 µM]	·
O=C(NCc1cccs1)c1ccc2nnc(Cc3ccc(Cl)cc3)n2c1	?	-20	45µM*	-9%	11%	·
CN(c1ccccc1)c1ccc2nnc(-c3cc(C(=O)NC4CCC(O)CC4)ccn3)n2n1 (configuration not stated)	?	-6	-10%	4%	?	i
O=C(NCc1cccc(Cl)c1)c1ccc2nnc(C3CCCC3)n2c1	40µM*	-9	?	-16%	-5%	·
O=Cc1cccc(-c2ccc(C(=O)O)o2)c1	i	-20	i	4%[87.6 µM]	27%[87.6 µM]	·
Cc1ccccc1N1Cc2c(NCCCc3ccccc3)ncnc2N(C)CC1=O	45µM*	-2	?	6%	9%	i
CCc1[nH]c2c(CNC(=O)CC3C(=O)NCCN3C(C)C)cc(C)cc2c1C (configuration not stated)	-21%	13	-11%	-2%	11%	i
O=C(NCc1cccc(Cl)c1)C1CCN(C(=O)c2ncn3c2COC(c2ccccc2)C3)CC1 (configuration not stated)	-19%	-6	1%	16%	34%	20µM*
Cc1ccc(-n2nc(C)c([C@@H]3C=C[C@@H](N)C3)c2C)cc1Cl	28µM*	-9	40µM*	-21%[87.6 µM]	54%[87.6 µM]	71µM*
COc1ccccc1Nc1ccnc(N2CCC(C(=O)NC3CCCC3)CC2)n1	?	11	?	-6%	?	·
COc1ccc(OCC(O)CN2CCC(=O)N(CC(C)(C)C)Cc3cc4c(cc32)OCO4)cc1 (configuration not stated)	?	-8	50µM*	·	·	·
